Rab9 promoter act: activates the Rab9 promoter | Huh7 Rab9 promoter-luciferase reporter, luminescence, 24 h | Potency, µM (titrated, usually from 9.22 µM), for inactives: at the highest dose activation, negative = inhibition, most hits filed as activators | 320,000 tested, 2.8% active; note: % of control where 0% means no effect; nearly all actives have a fitted effect of over 60% in size
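Luminescence from Amplite-detected luciferase (10 minutes, ambient) reports Rab9 promoter activation. Before that, stable Rab9-luciferase Huh7 cells (1500/well, reduced-serum OP-MEM I plus 10% FBS) were exposed to compound for 24 hours at 37C.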
SMN2 splice enh: increases expression of the SMN2 splice variant | HEK293 SMN2-luciferase splicing reporter, luminescence, 30-36 h | Potency, µM (series often up to 46.1 µM), inactives show at the highest dose activity change, positive = activation, actives largely listed as activators | 210,000 tested, 2.8% active | AID 1458; note: % of control where 0% means no effect; nearly all actives have a fitted effect of over 55% in size
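HEK293 cells carry an SMN2 […]–luciferase reporter in which exon 7 inclusion puts luciferase in frame. Cells were plated 10-12 h before compound addition, then incubated 30-36 h at 37C. ONE-Glo luminescence was read; sodium butyrate at 4.5 mM final served as control.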
Luc counter: Kinase-Glo luciferase inhibition (counter-screen); Q27757; Kinase-Glo luciferase, ATP luminescence, 8 min; Potency, µM (doses to about 38.3 µM), without a hit: at the top dose activity change, negative = inhibition, usual class: inhibitors; 200,000 tested, 0.28% active; AID 1379; note: % is set by controls: 0 for no effect and ±100 for the full control effect; nearly all actives have a fitted effect of over 60% in size
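Light output from Kinase-Glo luciferase with luciferin and 10 uM ATP in 50 mM imidazole pH 7.2, KCl, MgCl2, Tween 20, BSA; compound pin-delivered, 8-min ambient incubation, then luminescence read.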
NPC1 promoter act: NPC1 promoter activation; Potency, µM (top dose mostly 9.22 µM), for inactives: top-dose activation, usual class: activators; AID 485313; Huh7 NPC1 promoter luciferase reporter, 24 h; 320,000 tested, 2.4% active; note: % of control where 0% means no effect; nearly all actives have a fitted effect of over 60% in size
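NPC1 promoter–luciferase Huh7 cells; 24 h compound; luminescence.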
FLuc modulator: inhibits or activates purified firefly luciferase, miR-21 counter-screen; P08659; purified FLuc, Km substrates, luminescence inhibition; Potency, µM (doses to about 57.5 µM), for inactives: at the highest dose activity change, negative = inhibition, most hits filed as inhibitors; 360,000 tested, 6.9% active; AID 588342;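 note: plate controls were vehicle for no effect and reference inhibitor for full effect; nearly all actives have a fitted effect of over 55% in size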
Target sequence (P08659 whole entry, looked up): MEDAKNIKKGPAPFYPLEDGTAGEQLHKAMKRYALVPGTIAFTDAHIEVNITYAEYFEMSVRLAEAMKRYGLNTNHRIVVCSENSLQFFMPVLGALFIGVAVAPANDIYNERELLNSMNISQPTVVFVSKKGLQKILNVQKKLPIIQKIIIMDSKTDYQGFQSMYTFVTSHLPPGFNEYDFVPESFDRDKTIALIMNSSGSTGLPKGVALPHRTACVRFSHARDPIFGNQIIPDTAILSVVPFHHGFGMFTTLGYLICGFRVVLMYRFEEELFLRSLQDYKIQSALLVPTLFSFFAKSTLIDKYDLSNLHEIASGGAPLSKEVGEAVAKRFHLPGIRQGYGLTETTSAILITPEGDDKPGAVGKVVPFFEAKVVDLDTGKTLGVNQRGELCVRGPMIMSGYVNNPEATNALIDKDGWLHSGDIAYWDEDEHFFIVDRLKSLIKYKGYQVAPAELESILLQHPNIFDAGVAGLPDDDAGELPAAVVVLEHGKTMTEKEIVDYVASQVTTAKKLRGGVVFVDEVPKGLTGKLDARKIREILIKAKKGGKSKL
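Biochemical qHTS of compounds, final roughly 60 µM downward over six points, against 10 nM purified firefly luciferase using Km concentrations of substrates (10 uM D-luciferin, 10 uM ATP) in Tris acetate pH 7.5 buffer; luminescence output.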
Numbers without * were called inactive; ? = inconclusive; . = no result shown. This is a sample that favours compounds with a hit; in the whole collection about 7.3% have one here. Calls come from the whole dose curve; as a rule, active = well fitted curve in the direction sought with a large enough effect; inconclusive = small, poorly fitted or top-dose-only effect, or another doubt; inactive = no such curve, though single readings can be large; an effect the other way counts as inactive or inconclusive. Potency is the fitted concentration of half-maximal effect.

SMILES	Rab9 promoter act	SMN2 splice enh	Luc counter	NPC1 promoter act	FLuc modulator
O=C(CCN1CCOCC1)c1ccc2c(c1)OCCO2	5%	25%	0%	1%	-4%
Cc1ccc2nsnc2c1NS(=O)(=O)c1c(C)ccc2nsnc12	-6%	3%	-2%	2%	3%
O=C(COC(=O)c1ccccc1-n1cnnn1)c1ccc(F)cc1	-3%	.	.	6%	6µM*
CCOc1ccc(-c2nc(SCC(=O)NCCOC)c(-c3ccc(OC)c(OC)c3)[nH]2)cc1	.	9%	.	.	-3%
CC(C)c1ccc(-c2noc(SCC(=O)N3CCN(c4ccccc4F)CC3)n2)cc1	.	.	.	.	2.4µM*
CCOC(=O)c1ccc(NC(=O)CCc2c(C)n(CC)c3cc(-c4ccccc4OC)nn3c2=O)cc1	.	10%	.	.	-2%
COc1ccc(CNC(=O)c2cc(Nc3ccc(OC)cc3OC)nc3ccccc23)cc1	.	4%	.	.	7.6µM*
COc1ccc(-c2nc(-c3ccccc3OC)no2)cc1OC	?	?	-5%	3.5µM*	15µM*
O=C(NC1=NCCS1)c1ccc(Cl)c(Cl)c1	0.63µM*	.	.	0.63µM*	4.8µM*
COc1ccc(Cn2c(CO)cnc2SCC(=O)NCc2ccco2)cc1	.	.	.	.	1%
CCOc1ccc(C2c3[nH]c4ccccc4c3CCN2C(=O)Cc2cccc(OCC)c2OCC)cc1 (stereo not drawn)	.	.	.	.	-2%
CC1CCCCN1C(=O)c1cc(-c2ccc3c(c2)OCO3)on1 (stereo not drawn)	0.89µM*	.	.	0.63µM*	3.8µM*
O=C(Nc1cccc(-c2ccc(N3CCCCC3)nn2)c1)c1ccc(Br)o1	2.8µM*	.	.	1.3µM*	0.34µM*
COC(=O)C(C)Oc1ccc(-c2nccc(-c3cccs3)n2)cc1 (stereo not drawn)	24%	?	4%	18%	17µM*
COc1cc(/C=N/NC(=O)c2ccncc2)ccc1OCc1cnc(Cl)s1	-2%	13µM*	3%	0%	3%
CC(C)(C)OC(=O)N1CCC(c2c(C(=O)NC3CCN(Cc4ccccc4)CC3)cnn2-c2cccc(F)c2)CC1	.	.	.	.	-3%
COc1ccc(C(=O)c2cn(Cc3ccc(C)cc3)c3cc4c(cc3c2=O)OCO4)cc1	.	-13%	.	.	1%
CC(=O)Nc1ccc(Nc2cc(C)c3ccccc3n2)cc1	10%	.	.	1%	?
O=S(=O)(O)c1cccc(N=Nc2c(O)ccc3ccccc23)c1	0%	.	.	1%	24µM*
CCOC(=O)c1[nH]c2c(c1Cc1ccccc1OC)C(=O)CC(c1ccc(OCC)cc1)C2 (stereo not drawn)	.	-5%	.	.	0%
CC(C)c1ccc(C(=O)Nc2cccnc2)cc1	?	.	.	1.6µM*	3.4µM*
CCCNC(=O)c1oc2ccc3c(c2c1C)C(=O)CC(C)(C)O3	1.8µM*	13µM*	-7%	1.8µM*	2.4µM*
O=[N+]([O-])c1ccc(S(=O)(=O)Nc2ccc(-c3ccc(N4CCOCC4)nn3)cc2)cc1	21%	.	.	10%	27µM*
CN(C)c1ccc(CN(C(=O)c2cc3ccccc3oc2=O)C2CCS(=O)(=O)C2)cc1 (stereo not drawn)	?	.	.	2.8µM*	12µM*
COc1cccc(-c2nc(N3CCC(C)CC3)c3ccccc3n2)c1O	-4%	.	.	-3%	1%
SMILES	Rab9 promoter act	SMN2 splice enh	Luc counter	NPC1 promoter act	FLuc modulator
O=C(Nc1nccs1)c1ccc(COc2ccccc2Cl)o1	2%	-11%	0%	6%	?
C/C(=N\NC(=O)c1cccc(N/N=C(\C)c2cc(O)ccc2O)c1)c1cc(O)ccc1O	-35%	-56%	-2%	-18%	12µM*
O=C(Nc1nc2c(F)cccc2s1)c1ccc2c(c1)OCCO2	.	.	.	.	0.54µM*
Oc1ccc(-c2cc(-c3ccc(O)cc3)nc(-c3ccccc3)n2)cc1	-8%	.	.	-3%	-14%
Cc1ccc(CN(C)C(=O)c2ccccc2Sc2ccccc2C#N)cc1	6%	.	.	-1%	0%
NC(=O)c1ccccc1NC(=O)c1ccc2ccccc2c1	0.56µM*	.	.	0.89µM*	0.54µM*
O=C(c1cc2ccccc2s1)N1CCOCC1	1%	.	.	8%	-6%
COc1ccc(OC)c(NC(=O)c2ccc3c(c2)c(C)c(C)n3Cc2ccc(F)cc2)c1	.	.	.	.	-9%
CCCCN(C)C(=O)C1CCCN(c2ncnc3onc(C)c23)C1 (stereo not drawn)	.	.	.	.	-1%
O=C(O)CCC(=O)Nc1cccc(-c2nc3ccccc3o2)c1	0%	.	.	1%	11µM*
COc1ccc(NC(=O)c2cnc3cc(C)ccn3c2=O)c(OC)c1	.	-4%	.	.	-2%
Cc1ccc(C)c(N2CCN(C(=O)CCS(=O)(=O)c3cc4c(cc3Cl)NC(=O)CO4)CC2)c1	.	.	.	.	0%
Cc1cccc(NC(=S)NNC(=O)c2csc3c2CCCC3)c1	?	?	2%	?	12µM*
Cc1ccc(-c2cc(C(=O)N3CCN(c4ccc(F)cc4)CC3)c3ccccc3n2)o1	16%	14%	-8%	2%	3.4µM*
Cc1ccc(C=Nc2cccnc2N)cc1	2%	?	-2%	-3%	6.7µM*
Cc1cccc(-c2cc(C(=O)Nc3ccc4c(c3)OCCO4)c3ccccc3n2)c1	14%	-9%	-20%	-1%	6.7µM*
Cc1ccc(C2NC(=O)c3ccccc3N2)s1 (stereo not drawn)	11%	10µM*	-3%	-3%	?
Cc1ccc(N(C)C(=O)c2noc3c2CCCCC3)cc1C	.	.	.	.	-2%
Cc1cc(NC(=O)c2oc3c(c2C)-c2[nH]ncc2CC3)ccc1Br	.	.	.	.	3%
C=CCc1cccc(/C=N/NC(=O)c2ccc3nc[nH]c3c2)c1O	-49%	.	.	-42%	17µM*
CCOC(=O)c1ccc(Nc2nc(=O)c3cccnc3s2)cc1	4.5µM*	10µM*	-2%	3.5µM*	?
Cn1nnc(NC(=O)c2cccc(OCc3ccccc3)c2)n1	6%	?	-2%	11%	-14%
Cc1ccc(OCc2nc(-c3ccccn3)no2)cc1	1.4µM*	8.9µM*	8%	1.1µM*	4.8µM*
COc1ccc(N=Cc2cccc(C)c2O)cc1Cl	10%	7%	-3%	-4%	27µM*
CCCCC/C=C\C\C=C/C=C/C=C/[C@@H](SC[C@H](N)C(=O)NCC(=O)O)[C@@H](O)CCCC(=O)O	.	-10%	.	.	.
SMILES	Rab9 promoter act	SMN2 splice enh	Luc counter	NPC1 promoter act	FLuc modulator
Cc1ccc(C(=O)COC(=O)c2cnccn2)cc1C	1%	6%	-2%	1%	21µM*
Cc1ccc(/C=[N+](\[O-])c2ccc(N(C)C)cc2)c2nsnc12	1.1µM*	10µM*	-14%	?	1.3µM*
COc1ccc(SC[C@H](CC(C)C)N2CCN(CCc3ccccc3)CCC2=O)cc1	0%	.	.	14%	19µM*
Cc1csc(NC(=O)c2cccs2)n1	?	11µM*	-19%	?	?
O=S(=O)(NCCc1csc(-c2cccnc2)n1)c1ccc(Cl)s1	2%	-37%	-2%	-1%	-1%
O=C(Nc1cccnc1)c1noc2c1CCCC2	?	28%	?	?	?
CN(C(=O)c1cccc(NC(=O)c2ccco2)c1)c1ccccc1	3%	.	.	2%	2%

Compound activity from PubChem BioAssay.
